# PubChem BioAssay (EPA / NIEHS)
# Inconclusive results are not listed. Active and inactive are the calls of the source. The calls were made as follows, unless noted: active = hit-call score of the fitted dose curve at least 0.9, where 1 is the maximum; inconclusive = response in the unintended direction; inactive = score below 0.9.
# How the values were obtained:
# [1] = molecular target: Glucocorticoid receptor (Homo sapiens) (UniProt P04150); assay: ATG_GR_TRANS: Attagene TRANS-FACTORIAL HepG2 Assay for human Glucocorticoid Receptor (GR) (AID 2282978); settings: HepG2 Attagene TRANS GR reporter, mRNA transcription;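 also: activators score as hits since higher reporter transcript over DMSO is fitted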
# Sequence of Glucocorticoid receptor (Homo sapiens) (P04150 whole entry, looked up, the tested form may be a part): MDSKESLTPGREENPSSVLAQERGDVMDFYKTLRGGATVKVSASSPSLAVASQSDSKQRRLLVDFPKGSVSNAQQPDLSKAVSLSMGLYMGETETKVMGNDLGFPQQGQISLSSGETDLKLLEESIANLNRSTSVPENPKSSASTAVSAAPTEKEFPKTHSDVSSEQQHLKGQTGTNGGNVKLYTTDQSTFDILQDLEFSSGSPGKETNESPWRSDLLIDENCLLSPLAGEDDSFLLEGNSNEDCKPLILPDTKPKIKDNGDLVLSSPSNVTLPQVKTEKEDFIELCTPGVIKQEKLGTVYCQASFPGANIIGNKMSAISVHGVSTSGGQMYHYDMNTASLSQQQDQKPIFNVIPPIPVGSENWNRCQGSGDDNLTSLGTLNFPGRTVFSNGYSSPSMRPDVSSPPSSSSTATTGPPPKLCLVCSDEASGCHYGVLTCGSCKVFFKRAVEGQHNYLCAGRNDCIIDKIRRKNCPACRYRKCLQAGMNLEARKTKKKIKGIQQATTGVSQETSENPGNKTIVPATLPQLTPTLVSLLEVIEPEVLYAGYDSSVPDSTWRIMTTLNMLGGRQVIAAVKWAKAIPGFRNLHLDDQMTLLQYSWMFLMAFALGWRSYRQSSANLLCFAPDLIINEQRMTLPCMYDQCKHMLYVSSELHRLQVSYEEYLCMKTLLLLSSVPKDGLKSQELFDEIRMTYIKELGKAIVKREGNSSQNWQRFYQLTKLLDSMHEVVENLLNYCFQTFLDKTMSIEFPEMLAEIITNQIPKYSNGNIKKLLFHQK
# How it was run: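 HepG2 cells transiently transfected with multiplexed reporter units in which chimeric NR-GAL4 proteins drive GAL4-UAS reporters; 24 h compound exposure. Reporter mRNA measured by RT-PCR, 6-FAM labelling, HpaI digestion and capillary electrophoresis; gain-of-signal fitted versus DMSO.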
# [2] = ATG_M_06_TRANS: Attagene TRANS-FACTORIAL HepG2 Assay for M06 Transcription Factor (Internal Marker) (AID 2282983); settings: HepG2 Attagene TRANS M06 internal marker reporter
# How it was run: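 Transfect HepG2 with MRTUs → dose compounds 24 h → isolate RNA, oligo(dT) RT → PCR with reporter primers → 6-FAM primer extension → HpaI digest → CE fragment analysis. Positive direction vs DMSO.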
# [3] = molecular target: Nuclear receptor subfamily 4 group A member 2 (Homo sapiens) (UniProt P43354); assay: ATG_NURR1_TRANS: Attagene TRANS-FACTORIAL HepG2 Assay for human Nuclear Receptor Related Protein 1 (NURR1) (AID 2282985); settings: HepG2 Attagene TRANS reporter, mRNA readout
# Sequence of Nuclear receptor subfamily 4 group A member 2 (Homo sapiens) (P43354 whole entry, looked up): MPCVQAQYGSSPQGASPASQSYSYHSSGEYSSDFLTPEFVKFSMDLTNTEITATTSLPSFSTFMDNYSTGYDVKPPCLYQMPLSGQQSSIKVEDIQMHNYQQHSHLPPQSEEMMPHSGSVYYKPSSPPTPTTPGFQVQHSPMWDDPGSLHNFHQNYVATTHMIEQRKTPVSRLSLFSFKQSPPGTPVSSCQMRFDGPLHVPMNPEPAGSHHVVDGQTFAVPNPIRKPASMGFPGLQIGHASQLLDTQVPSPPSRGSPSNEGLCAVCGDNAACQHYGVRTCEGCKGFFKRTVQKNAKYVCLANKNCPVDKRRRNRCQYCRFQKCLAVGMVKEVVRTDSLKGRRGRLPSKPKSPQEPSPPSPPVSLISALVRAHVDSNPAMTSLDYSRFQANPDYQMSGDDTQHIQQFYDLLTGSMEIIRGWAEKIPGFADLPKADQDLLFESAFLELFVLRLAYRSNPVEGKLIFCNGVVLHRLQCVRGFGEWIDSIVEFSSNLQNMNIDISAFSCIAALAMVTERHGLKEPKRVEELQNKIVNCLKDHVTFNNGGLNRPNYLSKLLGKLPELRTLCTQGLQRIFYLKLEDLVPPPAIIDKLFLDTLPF
# How it was run: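 HepG2 / transient MRTU transfection / 24 h compound exposure / RT-PCR + CE fluorescence of reporter mRNA / gain-of-signal vs DMSO.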
# [4] = molecular target: Transcriptional activator Myb (Homo sapiens) (UniProt P10242); assay: ATG_Myb_CIS: Attagene CIS-FACTORIAL HepG2 Assay for human Myeloblastosis (Myb) Proto-Oncogene Transcription Factor (AID 2282986; active = hit-call score of the fitted dose curve at least 0.9, where 1 is the maximum; inactive = score below 0.9); settings: HepG2 Attagene CIS-FACTORIAL Myb reporter transcription; actives raise or lower the signal
# Sequence of Transcriptional activator Myb (Homo sapiens) (P10242 whole entry, looked up): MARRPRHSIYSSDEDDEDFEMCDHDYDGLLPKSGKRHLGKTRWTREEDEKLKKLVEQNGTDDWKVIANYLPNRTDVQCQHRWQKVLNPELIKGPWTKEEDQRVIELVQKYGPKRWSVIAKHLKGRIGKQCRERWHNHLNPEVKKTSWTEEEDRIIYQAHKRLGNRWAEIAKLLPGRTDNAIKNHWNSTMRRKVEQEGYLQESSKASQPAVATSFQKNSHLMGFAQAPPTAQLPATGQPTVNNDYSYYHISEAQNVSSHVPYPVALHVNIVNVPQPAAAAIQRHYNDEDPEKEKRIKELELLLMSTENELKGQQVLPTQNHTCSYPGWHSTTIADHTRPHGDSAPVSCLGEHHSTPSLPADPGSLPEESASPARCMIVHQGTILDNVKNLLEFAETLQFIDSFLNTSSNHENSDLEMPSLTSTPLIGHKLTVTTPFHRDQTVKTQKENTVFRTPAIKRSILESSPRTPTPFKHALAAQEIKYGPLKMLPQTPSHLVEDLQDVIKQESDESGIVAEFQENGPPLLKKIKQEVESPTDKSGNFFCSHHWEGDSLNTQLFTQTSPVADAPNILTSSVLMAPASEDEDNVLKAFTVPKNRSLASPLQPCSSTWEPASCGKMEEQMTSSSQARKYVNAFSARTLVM
# How it was run: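 HepG2 cells were transiently transfected with cis-regulated multiple reporter transcription units reflecting endogenous Myb activity, then exposed to compound for 24 hours. Reporter mRNA was measured by RT-PCR with capillary electrophoresis; bidirectional fitting versus DMSO baseline.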
# [5] = molecular target: Nuclear respiratory factor 1 (Homo sapiens) (UniProt Q16656); assay: ATG_NRF1_CIS: Attagene CIS-FACTORIAL HepG2 Assay for human Nuclear Respiratory Factor 1 (NRF1) Orphan Gene (AID 2282987; active = hit-call score of the fitted dose curve at least 0.9, where 1 is the maximum; inactive = score below 0.9); settings: HepG2 NRF1 cis-element reporter, Attagene multiplex; actives raise or lower the signal
# Sequence of Nuclear respiratory factor 1 (Homo sapiens) (Q16656 whole entry, looked up): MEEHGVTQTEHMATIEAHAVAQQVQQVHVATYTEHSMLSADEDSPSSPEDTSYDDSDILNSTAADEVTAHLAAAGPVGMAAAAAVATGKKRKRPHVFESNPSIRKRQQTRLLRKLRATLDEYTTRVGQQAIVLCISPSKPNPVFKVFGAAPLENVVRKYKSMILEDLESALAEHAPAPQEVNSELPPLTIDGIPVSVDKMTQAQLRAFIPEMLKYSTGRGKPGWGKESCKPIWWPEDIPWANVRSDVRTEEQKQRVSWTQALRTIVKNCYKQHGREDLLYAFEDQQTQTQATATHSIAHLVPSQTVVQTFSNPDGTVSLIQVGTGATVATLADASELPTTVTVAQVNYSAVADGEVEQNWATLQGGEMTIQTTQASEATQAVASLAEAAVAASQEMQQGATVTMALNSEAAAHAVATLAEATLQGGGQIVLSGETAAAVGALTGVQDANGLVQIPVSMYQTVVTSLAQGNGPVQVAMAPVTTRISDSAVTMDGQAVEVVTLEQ
# How it was run: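 HepG2 cells transiently transfected with multiple reporter transcription units under cis-regulatory promoter control, so endogenous transcription-factor activity is read. After 24 h compound exposure, reporter mRNA quantified by RT-PCR, fluorescent labelling, HpaI digestion and capillary electrophoresis; bidirectional fitting versus DMSO.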
# [6] = ATG_M_32_TRANS: Attagene TRANS-FACTORIAL HepG2 Assay for M32 Transcription Factor (Internal Marker) (AID 2282984); settings: HepG2 Attagene TRANS M32 internal marker reporter;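 also: transcript level of a background control reporter unit measured by RT-PCR and capillary electrophoresis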
# How it was run: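 Capillary electrophoresis of 6-FAM-labelled reporter fragments gives the signal; data fitted for gain over DMSO negative control. Source: HepG2 cells bearing transient multiple reporter transcription units, 24 h exposure.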
# [7] = molecular target: Bile acid receptor (Homo sapiens) (UniProt Q96RI1); assay: ATG_FXR_TRANS: Attagene TRANS-FACTORIAL HepG2 Assay for Farnesoid X Receptor (FXR) (AID 2282979); settings: HepG2 Attagene TRANS FXR-GAL4 reporter transcription;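 also: hits raise reporter mRNA above DMSO so AC50 marks FXR activation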
# Sequence of Bile acid receptor (Homo sapiens) (Q96RI1 whole entry, looked up, the tested form may be a part): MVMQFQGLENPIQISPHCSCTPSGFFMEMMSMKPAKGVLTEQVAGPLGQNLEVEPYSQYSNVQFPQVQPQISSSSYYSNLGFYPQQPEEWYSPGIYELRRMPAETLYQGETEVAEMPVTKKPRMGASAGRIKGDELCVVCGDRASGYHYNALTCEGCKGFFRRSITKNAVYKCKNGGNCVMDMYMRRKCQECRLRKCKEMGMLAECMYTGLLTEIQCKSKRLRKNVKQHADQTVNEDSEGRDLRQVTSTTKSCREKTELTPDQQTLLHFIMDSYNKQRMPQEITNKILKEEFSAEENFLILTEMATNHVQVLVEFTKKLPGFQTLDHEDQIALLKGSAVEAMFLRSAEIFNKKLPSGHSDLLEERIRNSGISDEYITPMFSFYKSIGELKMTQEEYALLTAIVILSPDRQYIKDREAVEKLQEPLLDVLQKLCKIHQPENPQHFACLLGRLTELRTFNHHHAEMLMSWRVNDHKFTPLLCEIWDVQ
# How it was run: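 Transient transfection of HepG2 with multiplexed GAL4-UAS reporter units; exogenous FXR-GAL4 chimera. Dose 24 h → TriZol RNA → oligo(dT) RT → PCR, 6-FAM primer extension, HpaI cut → CE. Gain vs DMSO.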
# [8] = molecular target: Oxysterols receptor LXR-alpha (Homo sapiens) (UniProt Q13133); assay: ATG_LXRa_TRANS: Attagene TRANS-FACTORIAL HepG2 Assay for human Liver X Receptor alpha (LXRa) (AID 2282980); settings: HepG2 Attagene TRANS reporter, LXRa transactivation
# Sequence of Oxysterols receptor LXR-alpha (Homo sapiens) (Q13133 whole entry, looked up, the tested form may be a part): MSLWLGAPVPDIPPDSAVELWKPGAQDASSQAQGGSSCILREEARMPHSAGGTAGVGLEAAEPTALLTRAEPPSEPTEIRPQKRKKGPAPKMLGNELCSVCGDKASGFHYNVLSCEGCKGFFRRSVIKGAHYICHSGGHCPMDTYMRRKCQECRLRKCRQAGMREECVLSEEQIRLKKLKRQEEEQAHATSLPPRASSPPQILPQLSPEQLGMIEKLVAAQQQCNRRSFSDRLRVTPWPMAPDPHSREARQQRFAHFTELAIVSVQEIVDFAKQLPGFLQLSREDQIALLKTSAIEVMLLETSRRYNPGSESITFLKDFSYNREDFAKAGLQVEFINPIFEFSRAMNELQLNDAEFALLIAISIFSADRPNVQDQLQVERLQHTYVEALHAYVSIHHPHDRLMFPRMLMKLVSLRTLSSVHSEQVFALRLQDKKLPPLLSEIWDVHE
# How it was run: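 Transfect HepG2 with GAL4-UAS multiplex reporter constructs (TRANS format, chimeric receptor-GAL4); treat 24 h; extract RNA, reverse-transcribe, PCR-amplify, FAM-label, HpaI-digest; resolve fragments by capillary electrophoresis. Upward response vs DMSO.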
# [9] = molecular target: Oxysterols receptor LXR-beta (Homo sapiens) (UniProt P55055); assay: ATG_LXRb_TRANS: Attagene TRANS-FACTORIAL HepG2 Assay for human Liver X Receptor beta (LXRb) (AID 2282981); settings: HepG2 Attagene TRANS GAL4-LXRb reporter, mRNA
# Sequence of Oxysterols receptor LXR-beta (Homo sapiens) (P55055 whole entry, looked up, the tested form may be a part): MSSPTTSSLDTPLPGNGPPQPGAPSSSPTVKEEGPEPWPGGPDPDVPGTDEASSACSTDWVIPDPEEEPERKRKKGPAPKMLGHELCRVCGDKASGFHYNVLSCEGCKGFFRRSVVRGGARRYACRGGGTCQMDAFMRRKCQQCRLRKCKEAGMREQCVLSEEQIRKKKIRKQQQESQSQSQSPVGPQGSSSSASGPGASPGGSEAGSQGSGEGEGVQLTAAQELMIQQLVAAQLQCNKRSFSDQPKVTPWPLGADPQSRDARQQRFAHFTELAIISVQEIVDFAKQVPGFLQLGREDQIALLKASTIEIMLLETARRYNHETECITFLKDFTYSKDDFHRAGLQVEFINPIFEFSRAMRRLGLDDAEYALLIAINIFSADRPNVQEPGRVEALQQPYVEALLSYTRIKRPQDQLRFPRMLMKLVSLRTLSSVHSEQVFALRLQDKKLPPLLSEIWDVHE
# How it was run: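 Gain-of-signal mRNA reporter endpoint, DMSO as negative control. Transiently transfected HepG2 cells carrying the NR-Gal4 chimera and GAL4-UAS reporter units were treated 24 h; transcripts quantified by RT-PCR and capillary electrophoresis fluorescence.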
# [10] = molecular target: Hepatocyte nuclear factor 4-alpha (Homo sapiens) (UniProt P41235); assay: ATG_HNF4a_TRANS: Attagene TRANS-FACTORIAL HepG2 Assay for human Hepatocyte Nuclear Factor 4 alpha (HNF4a) (AID 2282982); settings: HepG2 HNF4a transactivation reporter, mRNA readout
# Sequence of Hepatocyte nuclear factor 4-alpha (Homo sapiens) (P41235 whole entry, looked up, the tested form may be a part): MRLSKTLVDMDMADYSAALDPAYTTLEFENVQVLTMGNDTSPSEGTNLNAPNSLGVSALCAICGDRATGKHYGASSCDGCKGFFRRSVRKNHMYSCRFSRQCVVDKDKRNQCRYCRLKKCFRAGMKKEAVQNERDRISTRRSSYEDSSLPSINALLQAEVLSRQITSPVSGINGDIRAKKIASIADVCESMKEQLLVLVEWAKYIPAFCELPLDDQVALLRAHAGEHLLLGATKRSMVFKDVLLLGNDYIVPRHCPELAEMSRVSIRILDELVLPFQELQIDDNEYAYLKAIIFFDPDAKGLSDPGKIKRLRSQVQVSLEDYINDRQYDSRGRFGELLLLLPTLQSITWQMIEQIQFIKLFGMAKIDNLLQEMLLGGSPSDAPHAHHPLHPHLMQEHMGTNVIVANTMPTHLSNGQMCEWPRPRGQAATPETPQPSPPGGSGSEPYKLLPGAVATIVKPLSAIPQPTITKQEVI
# How it was run: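 Gain-of-signal mRNA induction, relative to DMSO vehicle, was read after 24 h compound treatment of HepG2 cells bearing transfected GAL4-UAS reporters. Detection used RT-PCR, 6-FAM primer extension and capillary electrophoresis.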
compound,measurement,setting,value
CC(=O)Nc1ccc2c(c1)Cc1cc(NC(C)=O)ccc1-2,outcome,[1],inactive
same,outcome,[2],inactive
same,outcome,[3],inactive
same,outcome,[4],inactive
same,outcome,[5],inactive
COC(=O)c1cc(Cl)ccc1[N+](=O)[O-],outcome,[1],inactive
same,outcome,[2],inactive
same,outcome,[6],inactive
same,outcome,[4],inactive
same,outcome,[5],inactive
C(=CC=Nc1ccccc1)C=CNc1ccccc1,outcome,[7],inactive
same,outcome,[8],inactive
same,outcome,[9],inactive
same,outcome,[10],inactive
same,outcome,[2],inactive
same,outcome,[3],inactive
same,outcome,[4],inactive
same,outcome,[5],inactive
CC(=O)CC(N)=O,outcome,[1],inactive
same,outcome,[10],inactive
same,outcome,[2],inactive
same,outcome,[6],inactive
same,outcome,[4],inactive
same,outcome,[5],inactive
CCCCCCCCCCCCCCCC[N+](C)(C)CC,outcome,[7],inactive
same,outcome,[8],inactive
same,outcome,[9],inactive
same,AC50,[10],11 µM (active)
same,outcome,[2],inactive
same,outcome,[6],inactive
same,outcome,[3],inactive
same,outcome,[4],inactive
same,AC50,[5],9.68 µM (active)
OCCNCc1ccccc1,outcome,[1],inactive
same,outcome,[2],inactive
same,outcome,[4],inactive
same,outcome,[5],inactive
N=c1ccn2c(n1)O[C@H]1[C@H](O)[C@@H](CO)O[C@H]12,outcome,[1],inactive
same,outcome,[9],inactive
same,outcome,[4],inactive
same,outcome,[5],inactive
c1ccc2c(c1)ccc1ncccc12,outcome,[1],inactive
same,outcome,[10],inactive
same,outcome,[2],inactive
same,outcome,[3],inactive
same,outcome,[4],inactive
same,outcome,[5],inactive
C=C1C2CCC(C2)C1(C)C (stereo unspecified),outcome,[1],inactive
same,outcome,[3],inactive
same,outcome,[4],inactive
same,outcome,[5],inactive
SCCc1cnccn1,outcome,[1],inactive
same,outcome,[10],inactive
same,outcome,[2],inactive
same,outcome,[3],inactive
same,outcome,[4],inactive
same,outcome,[5],inactive
C=CC(=O)OCCOC1C2CCC1C1CC=CC12 (stereo unspecified),outcome,[1],inactive
same,outcome,[9],inactive
same,outcome,[3],inactive
same,outcome,[4],inactive
same,outcome,[5],inactive
O=Nc1ccc(O)cc1,outcome,[1],inactive
same,outcome,[10],inactive
same,outcome,[2],inactive
same,outcome,[6],inactive
same,outcome,[3],inactive
same,outcome,[5],inactive
CCCCC(CC)COCC1CO1 (stereo unspecified),outcome,[1],inactive
same,outcome,[10],inactive
same,outcome,[2],inactive
same,outcome,[6],inactive
same,outcome,[4],inactive
same,outcome,[5],inactive
O=S(=O)(O)c1cc(S(=O)(=O)O)c2ccc3c(S(=O)(=O)O)cc(S(=O)(=O)O)c4ccc1c2c43,outcome,[7],inactive
same,outcome,[8],inactive
same,outcome,[9],inactive
same,outcome,[10],inactive
same,outcome,[2],inactive
same,outcome,[3],inactive
same,outcome,[4],inactive
CCCCCCCCC(=O)OCC,outcome,[1],inactive
same,outcome,[10],inactive
same,outcome,[3],inactive
same,outcome,[4],inactive
same,outcome,[5],inactive
CCCCCc1ccc(Cl)cc1,outcome,[1],inactive
same,outcome,[3],inactive
same,outcome,[4],inactive
same,outcome,[5],inactive
C=C(C)C(=O)OCCOc1ccccc1,outcome,[1],inactive
same,outcome,[10],inactive
same,outcome,[2],inactive
same,outcome,[3],inactive
same,outcome,[4],inactive
same,outcome,[5],inactive
COCc1c(C(C)C)nc(C(C)C)c(/C=C/[C@@H](O)C[C@@H](O)CC(=O)O)c1-c1ccc(F)cc1,outcome,[1],inactive
same,outcome,[2],inactive
same,outcome,[3],inactive
same,outcome,[4],inactive
CO[Si](CCC1CCC2OC2C1)(OC)OC (stereo unspecified),outcome,[1],inactive
same,outcome,[6],inactive
same,outcome,[4],inactive
same,outcome,[5],inactive
OC1CCCCCCCCCCC1,outcome,[1],inactive
same,outcome,[2],inactive
same,outcome,[4],inactive
same,outcome,[5],inactive
CC(C)C(=O)C(C)C,outcome,[1],inactive
same,outcome,[2],inactive
same,outcome,[6],inactive
same,outcome,[3],inactive
same,outcome,[4],inactive
Cc1ccc(N)c([N+](=O)[O-])c1,outcome,[1],inactive
same,outcome,[10],inactive
same,outcome,[5],inactive
CCCCCCCC/C=C\CCCCCCCC(=O)OCCO,outcome,[1],inactive
same,outcome,[10],inactive
same,outcome,[2],inactive
same,outcome,[6],inactive
same,outcome,[3],inactive
same,outcome,[4],inactive
same,outcome,[5],inactive
O=C1CCCCCCCCCCC(=O)OCCO1,outcome,[1],inactive
same,outcome,[2],inactive
same,outcome,[4],inactive
same,outcome,[5],inactive
CC(C)=CCCC(C)C=O (stereo unspecified),outcome,[7],inactive
same,outcome,[8],inactive
same,outcome,[9],inactive
same,outcome,[10],inactive
same,outcome,[6],inactive
same,outcome,[3],inactive
same,outcome,[4],inactive
same,outcome,[5],inactive
O=c1c2ccccc2oc2ccccc12,outcome,[1],inactive
same,outcome,[10],inactive
same,outcome,[4],inactive
CCCCC(CC)COC(=O)c1ccccc1 (stereo unspecified),outcome,[1],inactive
same,outcome,[6],inactive
same,outcome,[3],inactive
same,outcome,[4],inactive
Cc1ccc(C(C)c2ccc(C)c(C)c2)cc1C,outcome,[1],inactive
same,outcome,[3],inactive
same,AC50,[4],125 µM (active)
same,outcome,[5],inactive
CCC(CC)C(=O)O,outcome,[1],inactive
same,outcome,[4],inactive
same,outcome,[5],inactive
CCCCCCCCCCCSCC(=O)O,outcome,[1],inactive
same,outcome,[2],inactive
same,outcome,[6],inactive
same,AC50,[3],23 µM (active)
same,outcome,[4],inactive
same,AC50,[5],77.7 µM (active)
O=c1[nH]c(=O)c2[nH]c(=O)[nH]c2[nH]1,outcome,[1],inactive
same,outcome,[2],inactive
same,outcome,[3],inactive
same,outcome,[4],inactive
same,outcome,[5],inactive
c1cc(N(CC2CO2)CC2CO2)ccc1OCC1CO1 (stereo unspecified),outcome,[7],inactive
same,outcome,[8],inactive
same,outcome,[9],inactive
same,outcome,[10],inactive
same,outcome,[2],inactive
same,outcome,[5],inactive
